Measurements published in the OligoGym collection.

Biological target: MAGEA2B
Assay: pooled miR-30 sensor sort-seq; sequence = guide strand
Settings: shRNA
Also: reference of the scale not given here.

Sequence | sensor-assay potency score (higher = more potent)
TTAGTGTATGGTGCAGGACTTT | -1.05
AAAATGAACCAACTCAACCATC | -1.2
TCCAGGTCGGGAAACATTCTTG | -1.23
TCTGAGGACACTCTCCAGCATT | -1.1
TTGATGGTAGTCGAGAAGCTGG | -0.963
TCTTGCATGAGCAGCTTCCTGG | -1.1
ACCAACTCAACCATCTTCCTAC | -1.03
AAATGTGAGGTTCTCCACCGAT | -0.397
ATTTCTGAGGACACTCTCCAGC | -1.24

Biological target: MAGEA8
Assay: as above
Settings: shRNA

Sequence | sensor-assay potency score (higher = more potent)
TTCCTCAGCCTTGTAGCGCTGA | 0.23
TTCTTTATGTCTTTATCTCATG | -1.14
TTCTCATCAAGTGCTTCCCGGA | -0.615
TTTATGTCTTTATCTCATGTAT | -0.397
TGTGGGAATCTGCACATCCATA | -1.63
TAGCGCACAGGATCACTGCCGG | -0.803
TTTCTCATCAAGTGCTTCCCGG | -0.5
ATCAATGCCAAAGATCACCTGC | 0.274
TAATCCTCTGCTCTTGTAGTGT | -0.188
TAGAGGAGGAGGATGCAGCCTT | -0.332
TTTGATGACACTCTCAAGCATT | -0.926

Biological target: MAGED2
Assay: as above
Settings: shRNA

Sequence | sensor-assay potency score (higher = more potent)
TTGGGTGAGTCCTTAGTCGTTC | -0.156
TTGTATTGACCTTTGTATCAGC | -0.669
TTTCTTGGCTTTGACCTTGGGC | 0.00108
TTTGATGATGTCCTTCAGCATG | -1.48
TTCTTTTGTACCTTGCAGGCAA | 0.18
TTGATGGGAATCTTCGTCTGGT | -0.0413
TTCTTTGATGATGTCCTTCAGC | -0.636
TTTAGCTTCTGCTCCCGCCTGG | -0.0182
AACAGAGTCTGCATCATCGAGC | -0.281
TCGAGCTCTAATCTCGGCCCTA | -0.609
TTTTGAGACCTTCACATCCTCT | -1.1

Biological target: MAGOHB
Assay: as above
Settings: shRNA

Sequence | sensor-assay potency score (higher = more potent)
TTCTTTTGTAATTTCACTGTCA | 0.267
AATTACAATTTCAAGCTCCTGT | 0.142
TACAATTTCAAGCTCCTGTCGG | 0.0556
TTCTTCCATTACACTCTTGTGC | -0.965
TTCGAACTCCAGAAACTCGTGC | 0.282
ATATCTAAGCTTTCCGTCCGGC | -0.264
TTTTCTGATCATCACATCATTT | -1.33
AAACTAAACATTTCAAGTCTTG | -0.697
TTACATCAATAAGAGAACCTAT | -0.7
